Records with an inconclusive call do not appear. Activity calls are given as the source filed them.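 How the source made its calls, unless noted: active means percent response above a set limit, the screen-wide mean plus 3 SD (cut at about 130% in these data); inactive means the rest.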
Columns and labels:
[1] = yeast TOR pathway RPL19A-GFP modulators, primary screen, cell-based, S. cerevisiae, multiplex flow cytometry (AID 1862; in the data active means percent of DMSO control GFP below about 86%;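 further: lower values mimic rapamycin by blocking the RPL19A rise seen in DMSO cells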); conditions: S. cerevisiae RPL19A-GFP strain, flow cytometry fluorescence, 3 h; at 10 µM; stronger effect = lower value
[2] = modulators of MEP2-GFP levels in yeast, primary screen, S. cerevisiae, multiplex flow cytometry (AID 1867;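 active means GFP response, as percent of the DMSO control, above the screen-wide mean plus 3 SD, about 139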;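 further: median GFP channel fluorescence of barcode-gated MEP2-GFP cells measured by flow cytometry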); conditions: S. cerevisiae MEP2-GFP strain, 3 h, at 10 µM, stronger effect = higher value, 100% means same as DMSO wells
[3] = modulators of CIT2-GFP expression in yeast, primary screen, S. cerevisiae, GFP fusion, multiplex flow cytometry (AID 1870); conditions: 3 h, at 10 µM, stronger effect = higher value;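 further: barcoded CIT2-GFP strain pooled with four other GFP strains with rapamycin as positive control; median GFP fluorescence per well over plate mean of DMSO wells so 100% = DMSO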
[4] = modulators of LAP4-GFP expression in yeast, primary screen, S. cerevisiae, multiplex flow cytometry (AID 1873;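 active means GFP signal, as percent of the solvent control, above the screen mean plus 3 SD, about 149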); conditions: 3 h, at 10 µM, stronger effect = higher value
[5] = modulators of AGP1-GFP expression in yeast TOR pathway, primary screen, cell-based, multiplex flow cytometry, S. cerevisiae (AID 1887;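 active means GFP signal above the screen-wide mean plus 3 SD, that is over about 124.5% of the solvent control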;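 further: AGP1-GFP fusion strain of S. cerevisiae within a five-strain barcoded multiplex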); conditions: 3 h, at 10 µM, stronger effect = higher value
[6] = inhibitors of CD8+ T cell-vesicle binding, pilot screen, LFA-1/ICAM-1 modulator project, MLPCN validation set, flow cytometry (AID 2523;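 active means response below a set limit, under 55% cells CD8-positive and vesicle-bound, and CD8 cells' 90th-percentile brightness under 279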;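 on vesicle binding response: mean PE anti-B7-1 fluorescence of CD8+ cells relative to row control; 100% = QL9-loaded vesicles with DMSO vehicle in the same plate row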); conditions: 2C mouse CD8+ T cells, at 7 µM, stronger effect = lower value; double positive events: measured here: CD8+/vesicle+ event percentage
[7] = molecular target: Integrin beta-1 (Homo sapiens) + Integrin alpha-4 (Homo sapiens) (UniProt P13612+P05556); test: inhibition of HUTS-21 binding to VLA-4, pilot screen, VLA-4 allosteric modulator project, U937 cells, HUTS-21 mAb, flow cytometry, validation set (AID 2674;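 active means inhibition above 50%, about 3 SD of the validation set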;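 further: antibody binding induced by the VLA-4 ligand LDV present at three times its Kd; 0% = LDV ligand with antibody and no compound and 100% = antibody without LDV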); conditions: HUTS-21 LIBS mAb binding, at 6.7 µM, stronger effect = higher value, binding induced by LDV ligand
Chain of Integrin beta-1 (Homo sapiens) + Integrin alpha-4 (Homo sapiens) (P05556 whole entry, looked up): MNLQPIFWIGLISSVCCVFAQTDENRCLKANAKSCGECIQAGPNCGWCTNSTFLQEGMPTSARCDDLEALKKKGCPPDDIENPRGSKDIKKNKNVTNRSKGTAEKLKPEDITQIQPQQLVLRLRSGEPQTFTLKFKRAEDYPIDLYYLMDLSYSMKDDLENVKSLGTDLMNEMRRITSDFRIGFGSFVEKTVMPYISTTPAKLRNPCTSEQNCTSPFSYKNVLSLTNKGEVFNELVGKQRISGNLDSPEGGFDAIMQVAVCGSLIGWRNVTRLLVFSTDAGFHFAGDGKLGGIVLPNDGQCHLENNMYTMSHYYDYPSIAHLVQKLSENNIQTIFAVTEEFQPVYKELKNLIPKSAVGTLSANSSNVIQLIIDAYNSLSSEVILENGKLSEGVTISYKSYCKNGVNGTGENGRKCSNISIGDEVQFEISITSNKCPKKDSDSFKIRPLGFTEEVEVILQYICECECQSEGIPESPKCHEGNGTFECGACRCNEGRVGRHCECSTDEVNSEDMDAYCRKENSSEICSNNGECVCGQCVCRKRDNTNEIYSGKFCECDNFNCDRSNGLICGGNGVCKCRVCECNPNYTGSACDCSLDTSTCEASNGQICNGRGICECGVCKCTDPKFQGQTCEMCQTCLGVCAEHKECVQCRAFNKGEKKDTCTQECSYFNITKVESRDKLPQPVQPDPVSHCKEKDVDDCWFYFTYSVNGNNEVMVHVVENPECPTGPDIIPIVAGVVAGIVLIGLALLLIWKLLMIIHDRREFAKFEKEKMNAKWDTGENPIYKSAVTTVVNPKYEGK
Chain of Integrin beta-1 (Homo sapiens) + Integrin alpha-4 (Homo sapiens) (P13612 whole entry, looked up): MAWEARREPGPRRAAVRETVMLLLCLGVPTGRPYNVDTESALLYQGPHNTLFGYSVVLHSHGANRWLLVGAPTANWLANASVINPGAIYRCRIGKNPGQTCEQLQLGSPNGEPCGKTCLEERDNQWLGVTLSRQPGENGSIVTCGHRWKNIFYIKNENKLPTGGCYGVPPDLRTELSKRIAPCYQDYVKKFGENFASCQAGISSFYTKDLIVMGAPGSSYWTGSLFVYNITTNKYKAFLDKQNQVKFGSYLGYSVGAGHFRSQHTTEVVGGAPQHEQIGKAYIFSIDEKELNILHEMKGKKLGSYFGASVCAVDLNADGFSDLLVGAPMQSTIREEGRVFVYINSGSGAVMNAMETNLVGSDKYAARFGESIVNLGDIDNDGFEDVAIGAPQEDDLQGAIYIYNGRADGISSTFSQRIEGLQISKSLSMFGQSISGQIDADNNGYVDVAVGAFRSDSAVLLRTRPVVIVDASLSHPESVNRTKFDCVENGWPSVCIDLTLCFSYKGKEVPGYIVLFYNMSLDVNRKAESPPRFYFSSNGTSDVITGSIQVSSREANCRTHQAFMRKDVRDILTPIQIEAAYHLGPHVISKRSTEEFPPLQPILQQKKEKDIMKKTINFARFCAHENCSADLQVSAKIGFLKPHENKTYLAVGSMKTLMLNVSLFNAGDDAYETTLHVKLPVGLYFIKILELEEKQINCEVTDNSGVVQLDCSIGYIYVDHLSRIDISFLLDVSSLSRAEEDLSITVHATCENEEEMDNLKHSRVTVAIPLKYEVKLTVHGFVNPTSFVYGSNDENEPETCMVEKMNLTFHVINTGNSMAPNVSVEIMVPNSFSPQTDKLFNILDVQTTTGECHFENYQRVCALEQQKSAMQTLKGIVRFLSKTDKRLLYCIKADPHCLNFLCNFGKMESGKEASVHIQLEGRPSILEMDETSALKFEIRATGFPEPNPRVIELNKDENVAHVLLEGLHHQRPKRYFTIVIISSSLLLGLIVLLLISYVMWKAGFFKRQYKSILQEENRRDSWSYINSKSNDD

[8] = superoxide lowering in aged yeast cells, pilot screen, validation compound set (AID 2706;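 active means superoxide response below 65% of plate, a cut near 3 SD across the whole screen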;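 further: yeast exposed to compound for one week at 30 degrees C before staining; 100% = mean of all compound wells on the same plate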); conditions: S. cerevisiae aging, superoxide DHE fluorescence; at 10 µM; stronger effect = lower value
[9] = molecular target: Beta-adrenergic receptor kinase 1 (Homo sapiens) (UniProt P25098); test: GRK2 binders displacing RNA aptamer, biochemical, validation, human GRK2, bead flow cytometry (AID 488806;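 active means aptamer binding inhibition above 30%, about 3 SD of noise from non-fluorescent compounds; inactive means inhibition at or below 30%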); conditions: bead-bound GRK2, FAM-aptamer displacement, at 10 µM, stronger effect = higher value
Chain of Beta-adrenergic receptor kinase 1 (Homo sapiens) (P25098 whole entry, looked up): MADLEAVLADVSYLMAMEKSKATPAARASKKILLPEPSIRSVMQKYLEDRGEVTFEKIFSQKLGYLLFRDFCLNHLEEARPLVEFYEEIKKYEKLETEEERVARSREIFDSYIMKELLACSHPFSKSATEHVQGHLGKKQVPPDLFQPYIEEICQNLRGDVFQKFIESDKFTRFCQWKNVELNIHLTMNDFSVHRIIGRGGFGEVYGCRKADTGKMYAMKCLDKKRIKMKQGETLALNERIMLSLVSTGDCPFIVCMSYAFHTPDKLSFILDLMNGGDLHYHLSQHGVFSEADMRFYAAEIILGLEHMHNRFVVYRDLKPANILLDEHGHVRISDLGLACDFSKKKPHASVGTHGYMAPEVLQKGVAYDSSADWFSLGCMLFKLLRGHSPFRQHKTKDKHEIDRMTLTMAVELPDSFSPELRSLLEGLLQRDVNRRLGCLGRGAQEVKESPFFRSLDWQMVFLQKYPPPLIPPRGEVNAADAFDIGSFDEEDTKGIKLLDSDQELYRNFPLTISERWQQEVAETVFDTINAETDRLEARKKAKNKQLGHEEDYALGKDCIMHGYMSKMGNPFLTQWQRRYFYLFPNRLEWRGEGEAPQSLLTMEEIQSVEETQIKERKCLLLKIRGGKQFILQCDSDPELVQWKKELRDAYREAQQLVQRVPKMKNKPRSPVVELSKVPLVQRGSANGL

[10] = molecular target: Beta-2 adrenergic receptor (Homo sapiens) (UniProt P07550); test: beta2AR agonists driving receptor internalization, pilot screen, cell-based, FAP fluorogen, flow cytometry, validation set (AID 504459;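 active means percent response above 42, roughly 3 SD of non-fluorescent test compounds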;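 further: agonist-driven loss of surface beta2AR via internalization measured by FAP dye flow cytometry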); conditions: Am2.2-beta2AR cells, FAP surface receptor flow cytometry; at 10 µM; stronger effect = higher value
Chain of Beta-2 adrenergic receptor (Homo sapiens) (P07550 whole entry, looked up): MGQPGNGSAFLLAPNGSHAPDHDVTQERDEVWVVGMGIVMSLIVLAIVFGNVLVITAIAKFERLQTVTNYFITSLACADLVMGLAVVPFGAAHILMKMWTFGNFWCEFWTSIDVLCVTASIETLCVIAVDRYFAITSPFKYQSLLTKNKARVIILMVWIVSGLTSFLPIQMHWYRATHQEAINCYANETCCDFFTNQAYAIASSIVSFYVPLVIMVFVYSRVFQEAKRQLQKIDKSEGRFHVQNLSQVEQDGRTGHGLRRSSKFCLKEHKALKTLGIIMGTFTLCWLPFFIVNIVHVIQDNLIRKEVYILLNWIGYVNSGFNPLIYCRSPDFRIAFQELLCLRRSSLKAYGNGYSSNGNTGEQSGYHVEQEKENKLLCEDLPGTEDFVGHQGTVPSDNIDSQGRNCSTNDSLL

[11] = molecular target: AP-2 complex subunit beta (Homo sapiens) (UniProt P63010); test: inhibitors of arrestin peptide binding to AP2, pilot screen, biochemical, validation set, GST-AP2 beads, flow cytometry (AID 504541;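 active means inhibition above 54%, about 3 SD of non-fluorescent compounds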;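 further: AP2 carries R879A mutation and is captured from E. coli lysate; bead-bound FITC arrestin peptide fluorescence measuring arrestin peptide binding to AP2; 0% = DMSO wells and 100% = excess unlabeled arrestin peptide control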); conditions: FITC arrestin peptide, at 10 µM, stronger effect = higher value, AP2 beta2 appendage fragment, R879A mutant
Chain of AP-2 complex subunit beta (Homo sapiens) (P63010 whole entry, looked up, the tested form may be a part, one chain of several): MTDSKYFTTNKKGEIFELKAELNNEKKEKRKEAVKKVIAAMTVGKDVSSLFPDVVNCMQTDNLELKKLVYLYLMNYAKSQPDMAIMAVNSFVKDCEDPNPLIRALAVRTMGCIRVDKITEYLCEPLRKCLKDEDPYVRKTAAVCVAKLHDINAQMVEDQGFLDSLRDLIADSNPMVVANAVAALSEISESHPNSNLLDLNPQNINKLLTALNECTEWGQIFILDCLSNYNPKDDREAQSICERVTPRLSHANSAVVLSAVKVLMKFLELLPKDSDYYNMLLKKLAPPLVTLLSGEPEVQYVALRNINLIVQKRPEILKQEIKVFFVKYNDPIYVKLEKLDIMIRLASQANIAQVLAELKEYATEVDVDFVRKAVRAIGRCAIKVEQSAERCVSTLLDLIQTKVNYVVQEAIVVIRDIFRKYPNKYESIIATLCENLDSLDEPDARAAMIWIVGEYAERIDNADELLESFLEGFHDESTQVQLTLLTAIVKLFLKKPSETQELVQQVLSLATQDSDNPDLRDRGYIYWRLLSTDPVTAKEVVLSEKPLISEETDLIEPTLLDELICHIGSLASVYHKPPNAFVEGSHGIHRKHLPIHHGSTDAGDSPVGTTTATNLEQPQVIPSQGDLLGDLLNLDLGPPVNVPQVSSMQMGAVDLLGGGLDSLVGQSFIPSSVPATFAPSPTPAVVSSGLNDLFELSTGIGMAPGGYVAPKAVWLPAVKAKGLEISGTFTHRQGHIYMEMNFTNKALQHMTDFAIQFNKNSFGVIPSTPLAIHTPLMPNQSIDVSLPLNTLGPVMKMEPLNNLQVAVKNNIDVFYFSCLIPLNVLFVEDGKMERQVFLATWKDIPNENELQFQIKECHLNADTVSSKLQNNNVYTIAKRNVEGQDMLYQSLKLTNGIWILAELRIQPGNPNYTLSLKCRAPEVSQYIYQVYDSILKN

[12] = yeast V-ATPase proton transport modulators, S. cerevisiae, pHLuorin, HTS validation (AID 504600; in the data active means response above about 15%;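 further: plate controls were DMSO for no effect and reference compound for full effect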); conditions: S. cerevisiae pHLuorin cytosolic pH, at 10 µM, stronger effect = higher value
[13] = system: anti-desmoglein-3 scFv antibody binding to human DSG3; test: inhibitors of anti-DSG3 scFv binding to DSG3, pilot screen, biochemical, validation compound set, bead-based, flow cytometry (AID 588368;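 active means binding below the plate cutoff, the plate median minus 3 SD, with a reading above zero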;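 further: signal is the median channel fluorescence of bead-bound GFP antibody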); conditions: Protein G beads, DSG3-Fc, scFv-GFP binding, at 10 µM, stronger effect = lower value
[14] = inhibitors of fungal efflux pumps CDR1, CDR2, MDR1, pilot screen, validation compound set, multiplex, phenotypic (AID 588506;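 active means efflux inhibition above 0.42, the validation set average plus 4 SD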;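 further: Nile Red retained in cells so higher fluorescence means more efflux inhibition; 0 = negative control wells and 1 = enniatin B 25 µM full block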); conditions: S. cerevisiae pump-expressing triplex, Nile Red efflux flow cytometry; at 10 µM; stronger effect = higher value; the pumps come from Candida albicans
[15] = molecular target: ATP-binding cassette sub-family B member 6 (Homo sapiens) (UniProt Q9NP58); test: ABCB6 transporter inhibitors, pilot screen, K562-ABCB6 cells, flow cytometry, validation set (AID 588550;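 active means inhibition above the screen-wide mean plus 3 SD, about 51%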;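 further: 0% = DMSO wells and 100% = benzethonium chloride 70 µM positive control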); conditions: K562-ABCB6 porphyrin accumulation, 1 h, at 10 µM, stronger effect = higher value
Chain of ATP-binding cassette sub-family B member 6 (Homo sapiens) (Q9NP58 whole entry, looked up): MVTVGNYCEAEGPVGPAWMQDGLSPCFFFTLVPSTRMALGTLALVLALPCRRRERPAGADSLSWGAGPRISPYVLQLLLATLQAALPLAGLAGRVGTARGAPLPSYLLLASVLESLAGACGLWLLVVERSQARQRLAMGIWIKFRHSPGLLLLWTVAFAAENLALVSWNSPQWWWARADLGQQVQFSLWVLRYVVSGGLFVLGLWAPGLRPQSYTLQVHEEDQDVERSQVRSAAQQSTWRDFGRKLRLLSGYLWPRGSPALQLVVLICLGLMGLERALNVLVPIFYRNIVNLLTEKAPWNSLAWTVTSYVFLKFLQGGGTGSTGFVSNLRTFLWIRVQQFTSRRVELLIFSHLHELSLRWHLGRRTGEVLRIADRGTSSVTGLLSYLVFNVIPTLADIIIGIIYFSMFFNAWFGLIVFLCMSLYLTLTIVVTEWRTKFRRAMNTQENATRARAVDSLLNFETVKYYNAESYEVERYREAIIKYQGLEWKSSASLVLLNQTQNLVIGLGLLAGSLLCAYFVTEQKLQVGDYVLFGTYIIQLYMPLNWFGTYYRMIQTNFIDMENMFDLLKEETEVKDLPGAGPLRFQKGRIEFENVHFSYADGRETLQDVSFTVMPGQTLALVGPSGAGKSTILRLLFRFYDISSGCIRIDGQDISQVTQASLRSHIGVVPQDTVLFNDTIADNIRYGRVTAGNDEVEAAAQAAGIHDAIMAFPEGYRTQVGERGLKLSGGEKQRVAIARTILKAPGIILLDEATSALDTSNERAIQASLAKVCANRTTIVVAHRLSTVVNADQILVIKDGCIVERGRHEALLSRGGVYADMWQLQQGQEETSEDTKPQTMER

[16] = promoters of myeloid differentiation in arrested cells, primary screen, cell-based, GFP/MAC1 double positive, flow cytometry, validation set (AID 588685;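 active means differentiation response of at least 50%, scaled between solvent and reference control, from cells with both markers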;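 further: compound exposure lasts four days before antibody staining and flow analysis; 0% = DMSO wells and 100% = 5 µM fulvestrant positive control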); conditions: ER-HoxA9 marrow cells, stronger effect = higher value, normalized: vehicle 0, fulvestrant 100

Clc1ccc2c(c1)CCc1cccnc1C2=C1CCNCC1
inactive: percent of DMSO control GFP [1] 101% | GFP response vs DMSO [2] 109% | percent response of DMSO control [3] 104% | GFP response vs DMSO [4] 93.3% | GFP response, % of DMSO [5] 97% | vesicle binding response [6] 1240% | inhibition [7] 3.7% | superoxide response (% of plate) [8] 98.7% | aptamer binding inhibition [9] 3% | response [10] 16.1% | inhibition [11] 13.9% | response [12] 1.57% | binding (% of control) [13] 103% | efflux inhibition (fraction of control) [14] -0.17 | inhibition [15] -15% | differentiation response [16] -4.64%
63.9%: double positive events [6]

COc1ccc2cc([C@H](C)C(=O)O)ccc2c1
70.5%: double positive events [6]
inactive: percent of DMSO control GFP [1] 103% | GFP response vs DMSO [2] 93% | percent response of DMSO control [3] 99.6% | GFP response vs DMSO [4] 77.7% | GFP response, % of DMSO [5] 91.7% | vesicle binding response [6] 222% | inhibition [7] 2.3% | superoxide response (% of plate) [8] 91% | aptamer binding inhibition [9] 5% | response [10] 15.2% | inhibition [11] -13.8% | response [12] -6.97% | binding (% of control) [13] 99.3% | efflux inhibition (fraction of control) [14] 0.08 | inhibition [15] 6% | differentiation response [16] -12%

COc1cc(-c2nnc(-c3cccs3)o2)cc(OC)c1OC
active: response [12] 33.5%
inactive: percent of DMSO control GFP [1] 102% | GFP response vs DMSO [2] 106% | percent response of DMSO control [3] 99.7% | GFP response vs DMSO [4] 103% | GFP response, % of DMSO [5] 86.3% | vesicle binding response [6] 98.4% | inhibition [7] -1.09% | superoxide response (% of plate) [8] 99.2% | aptamer binding inhibition [9] 3% | response [10] -28% | inhibition [11] 5.76% | binding (% of control) [13] 101% | efflux inhibition (fraction of control) [14] 0.15 | inhibition [15] 29% | differentiation response [16] -1.65%
61.1%: double positive events [6]

COc1ccc(Br)cc1C(=O)Nc1ccc(C(=O)O)cc1
63.9%: double positive events [6]
inactive: percent of DMSO control GFP [1] 107% | GFP response vs DMSO [2] 105% | percent response of DMSO control [3] 88.4% | GFP response vs DMSO [4] 127% | GFP response, % of DMSO [5] 68.8% | vesicle binding response [6] 240% | inhibition [7] -0.45% | superoxide response (% of plate) [8] 97.6% | aptamer binding inhibition [9] 3% | response [10] -0.63% | inhibition [11] -7.7% | response [12] 1.41% | binding (% of control) [13] 96.3% | efflux inhibition (fraction of control) [14] -0.04 | inhibition [15] -4% | differentiation response [16] 5.13%

COc1ccc(CCNc2ncnc3c2[nH]c2cc(OC)c(OC)cc23)cc1OC
inactive: percent of DMSO control GFP [1] 97.2% | GFP response vs DMSO [2] 126% | percent response of DMSO control [3] 111% | GFP response vs DMSO [4] 82.5% | GFP response, % of DMSO [5] 98.7% | vesicle binding response [6] 178% | inhibition [7] 0.64% | superoxide response (% of plate) [8] 97.5% | aptamer binding inhibition [9] 2% | response [10] 19.8% | inhibition [11] -1.78% | response [12] 3.11% | binding (% of control) [13] 101% | efflux inhibition (fraction of control) [14] -0.06 | inhibition [15] 10% | differentiation response [16] -0.82%
64%: double positive events [6]

CCC(C)NCCOCCOc1ccc(Cl)cc1Br (stereo not drawn)
inactive: percent of DMSO control GFP [1] 103% | GFP response vs DMSO [2] 102% | percent response of DMSO control [3] 102% | GFP response vs DMSO [4] 100% | GFP response, % of DMSO [5] 103% | vesicle binding response [6] 142% | inhibition [7] 0.25% | superoxide response (% of plate) [8] 98% | aptamer binding inhibition [9] -7% | response [10] -3.72% | response [12] -10.6% | binding (% of control) [13] 95.8% | efflux inhibition (fraction of control) [14] -0.16 | inhibition [15] -14% | differentiation response [16] -4.57%
active: inhibition [11] 57.1%
61.4%: double positive events [6]

CCOCCCNCc1cn(-c2ccc(F)cc2F)nc1-c1ccccc1C
inactive: percent of DMSO control GFP [1] 103% | GFP response vs DMSO [2] 98.3% | percent response of DMSO control [3] 109% | GFP response vs DMSO [4] 93.3% | GFP response, % of DMSO [5] 102% | vesicle binding response [6] 200% | inhibition [7] -1.49% | superoxide response (% of plate) [8] 101% | aptamer binding inhibition [9] 1% | response [10] -8.93% | inhibition [11] 14.5% | response [12] 4.59% | binding (% of control) [13] 94.2% | efflux inhibition (fraction of control) [14] -0.07 | inhibition [15] -10% | differentiation response [16] -1.71%
61.9%: double positive events [6]

O=C1C(Cc2c[nH]c3ccccc23)NC(=S)N1Cc1ccccc1 (stereo not drawn)
67.5%: double positive events [6]
inactive: percent of DMSO control GFP [1] 108% | GFP response vs DMSO [2] 102% | percent response of DMSO control [3] 104% | GFP response vs DMSO [4] 91.5% | GFP response, % of DMSO [5] 95.5% | vesicle binding response [6] 132% | inhibition [7] 8.29% | superoxide response (% of plate) [8] 104% | aptamer binding inhibition [9] 1% | response [10] 3.86% | inhibition [11] 2.2% | response [12] -1.19% | binding (% of control) [13] 94.9% | efflux inhibition (fraction of control) [14] 0 | inhibition [15] 8% | differentiation response [16] 7.13%

CCN(CC)CCCNC(=O)C1c2ccccc2Oc2ccccc21
active: efflux inhibition (fraction of control) [14] 0.49
inactive: percent of DMSO control GFP [1] 100% | GFP response vs DMSO [2] 95.1% | percent response of DMSO control [3] 95.4% | GFP response vs DMSO [4] 89.4% | GFP response, % of DMSO [5] 97.2% | vesicle binding response [6] 1360% | inhibition [7] 13% | superoxide response (% of plate) [8] 101% | aptamer binding inhibition [9] 2% | response [10] 2.25% | inhibition [11] 17% | response [12] -0.98% | binding (% of control) [13] 101% | inhibition [15] -2% | differentiation response [16] 26.6%
64.1%: double positive events [6]
